High-throughput results: PubChem BioAssay, National Center for Advancing Translational Sciences (NCATS)
Rows were chosen to be rich in hits. Some 21% of all compounds tested hit in one or more screens of this group.
Pf growth 48h: P. falciparum growth inhibition at 48 hours (one generation); P. falciparum luciferase growth in erythrocytes, 48 h; AID 504832; 5.9% of 310,000 active; Potency, µM (series often up to 28.7 µM), inactives show at the top dose activity change, negative = inhibition, hits mostly inhibitors; active means well fitted inhibition curve with a large enough effect; inconclusive means small, poorly fitted or top-dose-only effect, or another doubt; inactive means no such curve, though single readings can be large or run the other way; further: potency means the concentration at half of the fitted maximal effect; on the % scale 0 is the no-effect control and ±100 the full control effect
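Here the parasites carry a stable luciferase gene and grow inside erythrocytes in Albumax-based RPMI medium with compound for one erythrocytic cycle. Activity is scored as loss of luminescent signal.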
Cycloheximide cs: affects cycloheximide protein synthesis inhibition readout, counter-screen. cell reporter, cycloheximide protein synthesis inhibition counterscreen. max response, %. 12% of 300,000 active; in the data active means max response mostly above about 13%, no sharp cut-off; inactive means mostly below about 14%; further: read at 38.3 µM for the half of the compounds with a filed dose; 0% is about no effect
SARS PLP yeast: SARS-CoV PLP inhibition in yeast; S. cerevisiae expressing SARS-CoV PLpro, growth rescue; Potency, µM (highest dose often 32.9 µM), for inactives: at the top dose activity, positive = growth rescue, hits mostly activators; 0.19% of 330,000 active; AID 485353; further: potency means the concentration at half of the fitted maximal effect; 0% is about no effect; nearly all actives have a fitted effect of over 55% in size
Pf growth 96h: inhibits malaria parasite growth, 96 h. P. falciparum luciferase reporter growth, 96 h. Potency, µM (doses to about 28.7 µM), without a hit: at the highest dose activity change, negative = inhibition, hits mostly inhibitors. 6.9% of 320,000 active; active means well fitted inhibition curve with a large enough effect; inconclusive means small, poorly fitted or top-dose-only effect, or another doubt; inactive means no such curve, though single readings can be large or run the other way; further: potency means the concentration at half of the fitted maximal effect; on the % scale 0 is the no-effect control and ±100 the full control effect
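Parasite growth measured via integrated firefly luciferase reporter in P. falciparum. Infected erythrocytes at 2% hematocrit, 0.05% parasitemia final were treated 96 hours at 37 C under 5% CO2, and luminescence was read.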
NS1 function inh: blocks influenza NS1 protein function; 0.4% of 270,000 active; Potency, µM (titrated, usually from 46.1 µM), inactives show at the top dose activity, positive = more growth; further: potency means the concentration at half of the fitted maximal effect; actives are rising curves; nearly all actives have a fitted effect of over 50% in size
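OD600 was taken as the measure of yeast growth restored by compound in an NS1-expressing S. cerevisiae strain. Cells had been washed out of glucose medium and diluted 1:100 into galactose -URA medium, pH 6.0.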
Shiga inhibitor: inhibitors of Shiga toxin in Vero cells | inhibition, % at 38.7 µM | 9.2% of 290,000 active | Vero cells, Shiga toxin protein synthesis inhibition reporter; in the data active means inhibition mostly above about 28%, no sharp cut-off; inactive means mostly below about 43%; further: 0% is about no effect
* hit, by the source's call; ? = inconclusive; nt = not tested or not shown; [ ] = another dose, or the depositor's remark. Unless noted, the call rests on the fitted dose curve.

SMILES	Pf growth 48h	Cycloheximide cs	SARS PLP yeast	Pf growth 96h	NS1 function inh	Shiga inhibitor
CCOc1ccc(-c2ccc(SCC(=O)Nc3nnc(C)s3)nn2)cc1	-3%	10	0%	-8%	nt	19
Cc1occc1-c1nnc(SCC(=O)c2ccc(F)cc2)o1	28%	37*	-1%	nt	-3%	147*
CCn1cc(S(=O)(=O)N2CCCC2)cn1	10%	-2	1%	-2%	26%	-25
Cc1ccc(NC(=O)c2ccc(OC(=O)C(C)Oc3ccc(Cl)cc3C)cc2)cc1 (stereo not drawn)	66%	43*	0%	?	14%	61*
C=C1CCC2C(C)(C)[C@H](O)CC[C@@]2(C)[C@@H]1COc1cc(=O)oc2ccccc12 (stereo partly drawn)	?	-5	-6%	15µM*	-1%	-4
CCOC(=O)c1ccc(NC(=O)c2cccc(S(=O)(=O)N3CCOCC3)c2)cc1	6.6µM*	-8	-2%	4%	-9%	-1
Cc1ccc(C23CC4CC(CC(C(=O)N5CCOCC5)(C4)C2)C3)cc1	nt	-6	4%	-28%	5%	-19
Oc1cccc2ccc(/C=C/c3ccccc3Cl)nc12	0%	40*	-5%	-17%	-63%	72*
CC(=O)Nc1ccc(C(=O)OCC(=O)N(Cc2ccccc2)C(C)(C)C)cc1	nt	-3	14%	?	-12%	-17
CN(C)CCN(C(=O)c1ccc(S(=O)(=O)N(C)c2ccccc2)cc1)c1nc2cc3c(cc2s1)OCCO3	82%	22*	0%	97%	7%	61*
Cc1nc(-c2ccc(S(=O)(=O)N3CCCN(CCc4ccccc4)CC3)s2)cs1	?	-1	1%	4.1µM*	-1%	9
CCc1nnc(NC(=O)c2cc(-c3ccccn3)nc3ccc(Br)cc23)s1	32%	-2	8%	?	23%	-8
COc1ccc(C(=O)NC2CCc3ccccc32)cc1OC1CCN(C(C)C)CC1 (stereo not drawn)	?	14*	-3%	?	-1%	47*
CN(C)Cc1c(O)ccc2c(=O)c(-c3ccc(Cl)cc3)coc12	-30%	14*	?	?	10%	18
CCOC(=O)C(CO)(NC(C)=O)C(=O)OCC	5%	-2	?	0.93µM*	-3%	-15
CCOc1ncccc1C(=O)Nc1cccc(S(=O)(=O)N2CCOCC2)c1	nt	nt	2%	nt	nt	nt
COc1ccc(CCNC(=O)C2CCN(C(=O)c3ccc(Cl)cc3)CC2)cc1	?	-2	-5%	-9%	-12%	-32
O=C(CN1CCN(c2ccccc2)CC1)Nc1ccccc1Sc1ccccc1	?	1	-2%	9.3µM*	-8%	-8
CCOC(=O)C(C)Sc1nnc(NC(=O)c2ccc3c(c2)OCO3)s1 (stereo not drawn)	-2%	2	1%	3%	nt	14
COC(=O)CNC(=O)C1CCN(S(=O)(=O)c2cccc3nsnc23)CC1	17%	2	?	13µM*	11%	3
O=C(CCNC(=O)c1ccccc1)OCC(=O)c1ccccc1	28%	13	-1%	95%	nt	7
Cc1sc(NC(=O)CN(C)C2CCCCC2)nc1-c1ccc2c(c1)CCN2S(=O)(=O)c1ccccc1	nt	-4	-9%	2.9µM*	24%	-9
COC(=O)Cc1ccc(NC(=S)N2CCN(c3cc(Cl)ccc3C)CC2)cc1	-4%	-3	0%	?	-1%	10
CN1C(=O)/C(=C/c2ccc(OCc3ccccc3F)cc2)N(C)C1=S	-23%	-3	-3%	-21%	6%	nt
COc1ccc(CC(=O)N2CCN=C2SCc2cccc([N+](=O)[O-])c2)cc1	10µM*	9	0%	?	nt	-5
SMILES	Pf growth 48h	Cycloheximide cs	SARS PLP yeast	Pf growth 96h	NS1 function inh	Shiga inhibitor
Cc1ccc(S(=O)(=O)Cn2nnnc2C(C(C)C)N2CCSCC2)cc1 (stereo not drawn)	-10%	3	-8%	?	-11%	-10
O=[N+]([O-])c1ccccc1CNC1CCCc2ccccc21 (stereo not drawn)	-9%	7	-5%	-33%	nt	-7
CC(=O)Nc1ccc(-c2nnn(CC(=O)c3ccccc3)n2)cc1Cl	?	-2	-4%	?	-3%	14
COc1ccccc1NC(=S)Nc1ccc2cn[nH]c2c1	20%	16*	1%	45%	nt	47*
COc1ccc(C(=O)CSc2nnc(CN3CCCC3)n2-c2ccc(F)cc2)c(OC)c1	-20%	1	5%	?	1%	-8
CCOc1cc(C2NN=C(c3ccc(C)cc3)S2)ccc1O (stereo not drawn)	109%	30*	-10%	56%	-1%	94*
CCSCCc1nnc(NC(=O)Nc2cccc(C(F)(F)F)c2)s1	5.2µM*	-2	2%	?	-7%	-8
C[C@@H](NC(=O)[C@@H]1Cc2ccccc2CN1)C(=O)Nc1ccc2c(c1)OCO2	45%	17*	-7%	?	27%	10
COc1ccc(CN(CC(=O)NCc2ccc(F)cc2)C(=O)CCC(=O)Nc2nccs2)cc1	11%	-7	1%	4.7µM*	13%	-9
C=C(C)c1cccc(C(C)(C)NC(=O)N2CCC(C(N)=O)CC2)c1	5%	1	0%	-9%	nt	-9
O=C(/C=C/c1ccccc1)N1CCC[C@H]1CO	10%	1	14%	-3%	10%	-7
COc1ncnc(OC)c1NC(=O)c1ccc(F)cc1	21%	-2	2%	59%	5%	-7
COc1ccccc1N1CCN(C(=O)C2CCC(Cn3c(=S)[nH]c4ccccc4c3=O)CC2)CC1 (stereo not drawn)	10µM*	-3	4%	70%	-72%	-11
CCC1=C(OC(=O)N(CC)CC)N2C(=O)OC(=NCCc3c[nH]c4ccccc34)[C@]2(C)[C@H]2C1=CC[C@H]1C(=O)N(CC(=O)OC)C(=O)[C@H]12	9.3µM*	8	-2%	15µM*	-3%	-12
COC(=O)CC1(C(=O)OC)Oc2ccc(Br)cc2C(=O)N1c1cccc(Cl)c1Cl (stereo not drawn)	?	1	-4%	13µM*	5%	-15
Cc1ccc(NC(=O)COC(=O)c2cc(C)nc3ccccc23)c([N+](=O)[O-])c1	17%	-2	2%	-3%	12%	-8
Cc1ccn2c(Nc3ccc4c(c3)OCO4)c(-c3ccccn3)nc2c1	12µM*	77*	?	?	?	39*
COc1cc(NC(=O)C2Cc3ccccc3CN2S(C)(=O)=O)cc(OC)c1 (stereo not drawn)	0%	2	-1%	1.9µM*	7%	-4
